Assay outcomes: PubChem, National Center for Advancing Translational Sciences (NCATS)
SW480 rereplic = DNA re-replication induction in SW480 cells. AID 624297. SW480 DNA re-replication, Hoechst DNA content imaging, 48 h. actives 1.8% (n = 340,000). Potency, µM (series often up to 46.1 µM), without a hit: top-dose re-replication activation, hits mostly activators; further: % of control where 0% means no effect; nearly all actives have a fitted effect of over 55% in size
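Per well, 250 cells were exposed to pinned compound for 48 hr. Nuclear DNA was visualised with Hoechst (40 min, 37 C) and total object intensity recorded by fluorescence scanning.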
A-T KAP1 phos = candidate therapy for ataxia-telangiectasia; F2112 A-T fibroblasts, KAP-1 phosphorylation AlphaLISA; neocarzinostatin DNA damage 30 min before lysis; Potency, µM (top dose mostly 57.5 µM), for the others: at the top dose activation, hits mostly activators; actives 0.19% (n = 320,000); AID 485349; further: % of control where 0% means no effect; nearly all actives have a fitted effect of over 45% in size
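ATM-like activity read as KAP-1 phosphorylation via AlphaLISA donor/acceptor antibody pairs after lysis and 6 hr at 25C. Cells were ATM-null patient fibroblasts (F2112, hTERT), dosed 60 min, then exposed to the DSB inducer NCS for 30 min.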
a7 integrin act = activators of alpha7 integrin expression for muscular dystrophy. alpha7betagal myoblasts, beta-gal FDG fluorescence, 48 h. Potency, µM (series often up to 38.3 µM), for inactives: at the top dose activation, hits mostly activators. actives 0.064% (n = 350,000). AID 624291;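 further: 100% = response of the positive control SU9516; nearly all actives have a fitted effect of over 60% in size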
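Alpha7betagal+/- myoblasts (passage 13) were plated 16-24 hr, then exposed to compounds (1:260 dilution of DMSO stock) for 48 hours at 37C. After MPER lysis, β-galactosidase reporter activity was read as FDG fluorescence (ex 480/em 540) after 30 minutes.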
Mito fusion act = blocks mitochondrial division or promotes mitochondrial fusion. S. cerevisiae fusion-defective mutant growth rescue, CellTiterGlo 48 h. Potency, µM (highest dose often 46.1 µM), without a hit: at the top dose growth rescue (activation), usual class: activators. AID 485298. actives 0.23% (n = 320,000); further: % of control where 0% means no effect; nearly all actives have a fitted effect of over 45% in size
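Growth-rescue viability read-out: after 48 h at the non-permissive 37C in glycerol/ethanol YPEG, yeast mitochondrial fusion mutants are measured by CellTiterGlo luminescence; compounds (23 nl pinned per well) restoring growth score as division inhibitors or fusion activators.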
MCF10A rereplic = induces DNA re-replication in MCF 10a normal breast cells | Potency, µM (highest dose often 46.1 µM), for the others: top-dose activity, positive = re-replication, actives largely listed as activators | actives 2.9% (n = 350,000) | MCF 10A DNA re-replication, Hoechst nuclear intensity, 48 h; further: % of control where 0% means no effect; nearly all actives have a fitted effect of over 50% in size
* hit, by the source's call; ? = inconclusive; / = no result given; [ ] = another dose, or the depositor's remark. This is a sample that favours compounds with a hit; in the whole collection about 4.2% have one here. The call rests on the fitted dose curve; in most records, active means well fitted activation curve with a large enough effect; inconclusive means small, poorly fitted or top-dose-only effect; inactive means no such curve, though single readings can be large or run the other way. Potency means the concentration at half of the fitted maximal effect.

SMILES | SW480 rereplic | A-T KAP1 phos | a7 integrin act | Mito fusion act | MCF10A rereplic
O=C(/C=C/c1ccccc1)/C=C/c1ccccc1 | 21µM* | 31% | -60% | ? | 3.3µM*
CCN(CC)C1=NS(=O)(=O)c2cc([N+](=O)[O-])ccc21 | 12µM* | 3% | -40% | -3% | ?
COC(=O)c1c(C)nc(C)c(C(=O)OC)c1-c1ccc(OC)c(OC)c1 | 6% | -3% | 0% | -1% | 13%
COc1cccc(NC(=O)CSc2nc3c(sc4ccccc43)c(=O)n2CCCN2CCCC2)c1 | ? | -2% | -56% | -9% | 18µM*
COc1cc(/C=C(\C#N)C(=O)Nc2ccccn2)ccc1O | 5% | 0% | -9% | -3% | 6%
O=C(CN1C(=O)NC2(CCCC2)C1=O)N1CCN(c2ccccc2Cl)CC1 | -16% | -10% | -4% | 0% | 0%
CN(C)/C=C/C(=O)c1cnc(-c2ccccc2Cl)s1 | 11% | 0% | 18% | -1% | ?
O=C(CCl)Nc1ccc(N=Nc2ccccc2)cc1 | 23µM* | 5% | -66% | 22% | ?
Cc1cccc(NC(=O)C2CCN(S(=O)(=O)c3ccc4c(c3)NC(=O)CO4)CC2)c1 | -3% | -3% | -4% | 19% | 0%
Cc1noc(C)c1COc1ccc(C(=O)NCCc2ccccn2)cc1 | 5% | -2% | ? | -2% | 3.3µM*
Nc1c(N(CCC2=CCCCC2)C(=O)COc2ccc(F)cc2)c(=O)[nH]c(=O)n1Cc1ccccc1 | -9% | -2% | -69% | -1% | 16µM*
CCOc1cccc(CN2CCC(Oc3ccc(C(=O)N4CCCC4)cc3)CC2)c1O | / | / | -9% | / | /
O=C1CC(c2ccc3c(c2)OCCO3)Oc2ccc([N+](=O)[O-])cc21 (stereo not given) | -4% | 1% | -5% | 6% | 16µM*
CCN(CC)CCNC(=O)c1ccc(N2CCCCC2)c(NS(=O)(=O)c2ccc(C)cc2)c1 | 26µM* | -1% | -47% | -1% | 5%
Cc1ccc(COc2cccc(/C=N/NC(=O)c3nnn(-c4nonc4N)c3C)c2)cc1 | -8% | 7% | 4% | 0% | 2.6µM*
NC(=S)NN=Cc1nccc2c(C(F)(F)C(F)(F)C(F)(F)F)cccc12 | / | / | -51% | / | /
O=C(Cn1ncc(Cl)c(Cl)c1=O)c1ccc(Cl)cc1 | ? | -2% | -71% | 7% | 9.2µM*
CNc1ccc(Br)cc(C(=O)/C=C/c2ccc(Cl)cc2Cl)c1=O | ? | 6% | -69% | 20% | 4.6µM*
Cc1c(NC(=O)COC(=O)C23CC4CC(CC(O)(C4)C2)C3)c(=O)n(-c2ccccc2)n1C | -10% | 2% | -16% | -1% | -3%
O=C(COC(=O)c1ccc(-c2ccc([N+](=O)[O-])cc2)o1)NC(=O)NC12CC3CC(CC(C3)C1)C2 | -5% | 0% | 20% | 10µM* | 1%
CC(C)(C)C(=O)CSc1nc2c(c(-c3cccs3)c1C#N)CCC2 | ? | 6% | -11% | 0% | 4.1µM*
COc1ccccc1C(=O)Nc1cc(Cl)ccc1-n1cncn1 | 3% | 7% | -26% | 5% | -2%
CC(=O)c1ccc(NC(=O)c2cc(CC(C)C)nc3ccccc23)cc1 | -2% | 3% | 0% | -8% | 0.82µM*
O=C(c1ccco1)N1CCN(C(=O)c2cc(-c3ccccc3)nc3ccccc23)CC1 | 3% | 8% | 7% | 1% | 8%
CC(C)(C)N(C(=O)Cn1nnc(-c2ccc(F)cc2)n1)C(C(=O)NC1CCCC1)c1ccncc1 (stereo not given) | 3% | -8% | -9% | 0% | 11%
SMILES | SW480 rereplic | A-T KAP1 phos | a7 integrin act | Mito fusion act | MCF10A rereplic
COc1cccc(CNc2ncnc3ccc(-c4c(C)noc4C)cc23)c1 | -22% | 5% | / | 10% | ?
CCOc1cc2c3c(c1)C1(C(=O)N3C(C)(C)CC2C)C(C#N)=C(N)N2C(=C1C#N)Nc1ccccc12 (stereo not given) | 2% | 6% | 20% | 10% | 16µM*
CN(CCc1ccccc1)C(=O)c1ccc(NC(=O)Cc2ccc(NC(=O)C3CCCN(C(=O)C4CCCC4)C3)cc2)cc1 (stereo not given) | 7%[9.22 µM] | / | 19% | / | -54%
CN(CC(=O)Nc1cc(S(=O)(=O)N2CCCC2)ccc1Cl)Cc1nc2ccccc2c(=O)[nH]1 | -59% | / | -36% | / | 6%
C=CCn1c(-c2oc3nc(-c4ccccc4)cc(-c4ccccc4)c3c2N)n[nH]c1=S | 8.2µM* | 3% | 4% | -11% | 7.3µM*
COc1ccc(-c2cc(C(F)(F)F)nc(-n3ccnc3)n2)cc1 | -6% | -2% | 0% | 0% | -2%
O=[N+]([O-])c1ccccc1CCc1ccccc1[N+](=O)[O-] | ? | / | 7% | / | 8%
CCOC(=O)C1=C(N)Oc2ccc3ccccc3c2C1c1ccc(O)cc1 (stereo not given) | 1% | 10% | -41% | -16% | 18µM*
Cc1cccn2c(=O)c3cc(C(=O)NC4CCCCC4)c(=N)n(CCN4CCOCC4)c3nc12 | ? | 16µM* | 0% | 2% | ?
Cc1ccc(Cn2c(=S)[nH]c3ccc(N4CCOCC4)cc3c2=O)o1 | 23µM* | 3% | -57% | -4% | ?
O=S(=O)(N/N=C/c1ccccc1OCc1ccc(Cl)cc1)c1ccccc1 | ? | 2% | 12% | 29% | 3.3µM*
CC(=O)c1nn(-c2ccccc2)cc1C(=O)c1ccc(Br)cc1 | ? | -6% | -17% | 0% | ?
Cc1ccccc1OCC(=O)Nc1c2c(nn1C(C)(C)C)CS(=O)(=O)C2 | 18µM* | -6% | 0% | 1% | 2%
CC(=O)Oc1ccc2c3c(c(=O)oc2c1C)CCCC3 | -63% | -9% | 24% | 16% | 21µM*
CCn1c(=O)n(CC)c2cc(NS(=O)(=O)c3ccccc3)ccc21 | 3% | 2% | 41% | 2% | 8%
COc1ccc(C(=O)Nc2cccc(C)c2)cc1S(=O)(=O)N1CCOCC1 | ? | / | -2% | 4% | 18µM*
Nc1ccccc1C(=O)/C=C/c1ccc2c(c1)OCO2 | 18µM* | / | -7% | -1% | ?
CCN(CC)c1ccc(NC(=O)c2ccco2)c(C)c1 | -11% | -6% | 0% | 4% | -5%
Nn1c(SCc2ccc(F)cc2)nnc1-c1ccccn1 | -41% | 16µM* | -13% | 1% | 0%
